# Experimental data published in PubChem BioAssay AID743279 (National Center for Advancing Translational Sciences (NCATS), 2014).
# Among all 360,000 compounds or so, about 17,000 (4.7%) were called active. Another 5% or so got no clear call; they are omitted. Cut-off read from the data, not from the text of the source: active = activity change below about -50%; inconclusive = mostly about -30% to -49%; inactive = weaker than that. The list comes from a sample in which actives are over-represented; it also holds similar structures and randomly drawn compounds.
# Experiment: qHTS for Inhibitors of Inflammasome Signaling: IL-1-beta AlphaLISA Primary Screen
# Settings: THP-1 LPS/ATP IL-1B secretion, 16 h; at 57.5 µM, active compounds read low
# Method in brief: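 THP-1 cells pretreated 1 hr with compounds (up to 57.5 uM final), then stimulated with LPS (250 ng/mL final) plus ATP (1.25 mM final); secreted IL-1B measured by AlphaLISA after 16 hr, decreased signal indicating inhibition.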
# % is set by controls: 0 for no effect and ±100 for the full control effect.
row,SMILES,activity change
1,CCCc1[nH]nc2c1C(c1ccc(Br)s1)C(C#N)=C(N)O2 (centres undefined),-99.8% (active)
2,Cc1cc(C)c2nc(N(CCN(C)C)C(=O)/C=C/c3cccs3)sc2c1,16.5% (inactive)
3,COc1ccc(CNC(=O)CCN2C(=O)c3ccccc3C2=O)cc1,-9.34% (inactive)
4,C=CCC[C@H](Cc1ccc(F)cc1)C(=O)OC[C@@H](NC(=O)[C@@H](CC=C)CC(=O)N[C@H](CO)Cc1ccccc1)C(C)(C)C,-29.4% (inactive)
5,CCOC(=O)c1ccc(COC(=O)CCc2nc(-c3ccccc3)c(-c3ccccc3)o2)cc1,31.5% (inactive)
6,O=C(NCCN1CCOCC1)Nc1cccc(Cl)c1,2.78% (inactive)
7,CC(=O)Nc1cncc(-c2ccccc2CO)n1,5.55% (inactive)
8,CC(C)c1cccc(-c2csc(C(O)c3ccccc3)n2)c1 (centres undefined),43.6% (inactive)
9,CCOC(=O)Cc1csc(NC(NC(=O)OCC)(C(F)(F)F)C(F)(F)F)n1,2.86% (inactive)
10,CCOCCCNC(=O)C(NC(=O)Cc1c[nH]c2ccccc12)c1ccc(OC)cc1 (centres undefined),10.6% (inactive)
11,Cc1nn(-c2ccccc2)c2c1c(C)c(CCC(=O)NCC1CCCO1)c(=O)n2C (centres undefined),-20.2% (inactive)
12,CN(C)CCCN(C(=O)c1ccc(S(=O)(=O)N2CCCCCC2)cc1)c1nc2cc3c(cc2s1)OCCO3,-66.5% (active)
13,S=C(NCC1CCCO1)N1CCN(c2ccc(Cl)c(Cl)c2)CC1 (centres undefined),-64.9% (active)
14,Cc1cc(C)c(NC(=O)CSc2nc3ccncc3[nH]2)c(C)c1,-69.3% (active)
15,O=C(Nc1cccc(C(F)(F)F)c1)c1ccc(N2CCNCC2)c([N+](=O)[O-])c1,-82.2% (active)
16,Clc1ccc(-n2nnnc2CN2CCCCC2)cc1Cl,9.91% (inactive)
17,COc1cccc(NC(=O)COC(=O)/C=C/c2ccco2)c1,19.5% (inactive)
18,COc1cc(OC)cc(C(=O)NCCSCc2ccc(Cl)cc2)c1,0.652% (inactive)
19,O=C(NCc1ccccc1)c1onc(CSc2nc3ccccc3[nH]2)c1C(=O)NCc1ccccc1,-5.65% (inactive)
20,CC1(C)CC(=O)C2=C(C1)N=C1SCCC(=O)N1C2c1ccc(C(F)(F)F)cc1 (centres undefined),0.519% (inactive)

row,SMILES,activity change
1,N#Cc1nc(COc2ccc(-c3ccccc3)cc2)oc1NCc1cccnc1,-79.6% (active)
2,COc1cc(OC)cc(C(=O)N[C@H](C(=O)OCC(=O)NC(C)c2ccccc2)C(C)C)c1 (some centres undefined),0% (inactive)
3,CN1CCN(C(=O)c2ccc(NC(=O)c3ccc(Br)o3)cc2)CC1,4.78% (inactive)
4,COc1ccccc1C(=O)COC(=O)CNS(=O)(=O)c1ccc(NC(C)=O)cc1,9.71% (inactive)
5,O=C(c1ccccc1)N1CCC(CC2CC(c3ccc(Cl)cc3)=NO2)(C(=O)NCC2CCCCC2)CC1 (centres undefined),-55.1% (active)
6,CCCCc1ccc(S(=O)(=O)NC(=O)C2(C)CCN2C(=O)c2ccccc2)cc1 (centres undefined),48.7% (inactive)
7,COc1cccc2sc3cc(NCC[C@@H]4CCCN4C)ccc3c(=O)c12,-71.4% (active)
8,COc1ccc(-c2ccc(CN3C(C(C)C)C(=O)N(Cc4cn(CC5CCCCC5)nn4)CCS3(=O)=O)cc2)cn1 (centres undefined),-2.84% (inactive)
9,Cc1cc(Nc2ccc(C(=O)N3CCCCC3)cc2)c2cccc(C)c2n1,-2.62% (inactive)
10,CCCc1nn2c(=O)cc(CSCC(=O)Nc3cccc(C)c3)nc2s1,19.5% (inactive)
11,COc1ccc(S(=O)(=O)N2CCc3ccccc32)cc1C(=O)Nc1cc(S(C)(=O)=O)ccc1Cl,47.6% (inactive)
12,Cc1nc2ccc(N)nc2nc1C,10.3% (inactive)
13,CSCCC(C(=O)NC(C)(C)C)n1c(-c2ccccc2)nc2ccccc21 (centres undefined),15.5% (inactive)
14,COc1ccccc1C(=O)NC(CCSC)C(=O)N1CCN(C/C=C/c2ccccc2)CC1 (centres undefined),-8.53% (inactive)
15,CC1(C(=O)NCc2ccco2)Cc2c(-c3ccc4c(c3)OCO4)ccnc2O1 (centres undefined),7.16% (inactive)
16,C=CC(=O)OCCOCCOCCOCCOC(=O)C=C,-108% (active)
17,COCCN(C(=O)C(C)N1C(=O)c2ccccc2C1=O)c1c(N)n(CC(C)C)c(=O)[nH]c1=O (centres undefined),13.1% (inactive)
18,CCOC(=O)N1CCN(C(=O)c2ccc(S(=O)(=O)Nc3cccc(C(F)(F)F)c3)cc2)CC1,0.178% (inactive)
19,O=C(COc1nc2ccccc2nc1N1CCOCC1)NCC(F)(F)F,0.929% (inactive)
20,CC1CCCC(C)N1C(=O)COC(=O)c1ccccc1C(=O)c1ccccc1 (centres undefined),-9.64% (inactive)

row,SMILES,activity change
1,O=C(OCC(=O)N1CCCCCC1)c1cccc(Cl)c1Cl,9.58% (inactive)
2,CCOc1ccc(CCNC(=O)Nc2ccccc2)cc1OCC,30.9% (inactive)
3,CC(C)C1C(=O)N(Cc2cn(CCC3OCCO3)nn2)CCS(=O)(=O)N1Cc1ccc(-c2ccccc2C(F)(F)F)cc1 (centres undefined),-17.2% (inactive)
4,O=C(CN1C(=O)NC2(CCc3ccccc32)C1=O)NC1CCCCC1 (centres undefined),-10.5% (inactive)
5,CCCCC(=O)N1CC2(C)CN(C(=O)CCCC)CC(C)(C1)C2=O,14% (inactive)
6,CC(C)(C)OC(=O)C[C@@H]1C/C=C\C[C@@H](CC(=O)N(CCO)Cc2ccccc2)C(=O)N[C@H](Cc2ccccc2)COC1=O,-12.5% (inactive)
7,CCN(CC)c1ccc(NC(=O)c2ccc(=O)[nH]c2)cc1S(=O)(=O)Nc1ccc(OC)cc1,-3.18% (inactive)
8,COC(=O)c1ccc(Oc2nc(Nc3ccc(F)cc3)nc(N3CCCC3)n2)cc1,-60.2% (active)
9,CCOC(=O)c1ccc(CS(=O)c2ccc(Cl)cc2)o1 (centres undefined),-4.53% (inactive)
10,C[C@@H]1CN([C@@H](C)CO)C(=O)CCCn2nncc2CO[C@H]1CN(C)Cc1ccc(C(F)(F)F)cc1,14.2% (inactive)
11,O=[N+]([O-])c1ccccc1OCCCCN1CCCCC1,15.9% (inactive)
12,COc1ccccc1CNC(=O)c1cc(-c2cc(Cl)ccc2C)n[nH]1,-16.3% (inactive)
13,COc1ccc(Cl)cc1N(CC(=O)N/N=C/c1ccc(OCC(N)=O)cc1)S(C)(=O)=O,34.5% (inactive)
14,O=C(Nc1ccccc1-c1nc2ccccc2[nH]c1=O)c1cccs1,7.39% (inactive)
15,COc1ccc(S(=O)(=O)N(C)CC(=O)NCCCN2CCOCC2)cc1Cl,25.8% (inactive)
16,Cc1cc2oc(C(=O)Nc3c(C)n(C)n(-c4ccccc4)c3=O)c(C)c2cc1Cl,0% (inactive)
17,COc1ccc(CNc2ncnc3ccccc23)cc1,-5.53% (inactive)
18,C=CCSc1nsc(NC(=O)Nc2cccc(C(C)=O)c2)n1,-100% (active)
19,Clc1ccc(CN2CCN(/N=C/c3cccnc3)CC2)cc1,11.9% (inactive)
